PubChem BioAssay AID1645855 (Buhrlage Lab, Dana-Farber Cancer Institute and Novartis …, 2021)
Screen size: about 47,000 compounds; about 3,100 (6.6%) were called active. Rule as the data show it: active = inhibition above about 30%; inactive = the rest. Only a selection was taken, and actives are over-represented in it overall.

Biological target: Ubiquitin carboxyl-terminal hydrolase 17-like protein 5 (Homo sapiens) (UniProt A8MUK1)
Assay: inhibitors of human USP17 deubiquitinase (AID 1645855)
Details: purified USP17, Ub-rhodamine cleavage fluorescence, 3 h; at 50 µM; stronger effect = higher value

Chain of Ubiquitin carboxyl-terminal hydrolase 17-like protein 5 (Homo sapiens) (A8MUK1 whole entry, looked up): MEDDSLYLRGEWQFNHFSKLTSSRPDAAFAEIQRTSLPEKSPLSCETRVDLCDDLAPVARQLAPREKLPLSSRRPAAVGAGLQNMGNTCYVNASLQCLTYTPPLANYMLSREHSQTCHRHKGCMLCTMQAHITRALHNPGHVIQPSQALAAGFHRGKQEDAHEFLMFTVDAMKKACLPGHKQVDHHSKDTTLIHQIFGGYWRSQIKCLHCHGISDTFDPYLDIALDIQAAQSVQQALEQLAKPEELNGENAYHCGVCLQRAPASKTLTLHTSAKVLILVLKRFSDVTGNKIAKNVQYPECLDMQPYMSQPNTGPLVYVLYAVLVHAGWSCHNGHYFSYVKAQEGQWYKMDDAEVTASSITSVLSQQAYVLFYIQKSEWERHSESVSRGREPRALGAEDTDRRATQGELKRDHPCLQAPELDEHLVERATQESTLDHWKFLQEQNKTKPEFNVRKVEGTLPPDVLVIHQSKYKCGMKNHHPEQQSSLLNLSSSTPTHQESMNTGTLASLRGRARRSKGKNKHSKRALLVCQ

inhibition, inactive:
Cc1cccc(C)c1NS(=O)(=O)c1ccc(N2CCCC2=O)cc1 -8.71%, COc1ccc(-c2ocnc2C(=O)NCc2ccc(OC)c(OC)c2)cc1 -0.808%, COc1ccc(NC(=O)CCN2C(=O)c3cccnc3Sc3ccccc32)cc1 0.608%, Cc1nnc2n1CC(c1cccc(NC(=O)Cn3ccnc3C(C)C)c1)CC2 (stereo not drawn) 3.88%, Cc1cccc(NS(=O)(=O)c2ccc3nnc(C)n3c2)c1 4.3%, O=C(Cc1ccccc1)N1CCN(c2ccc(N3CCCC3)nn2)CC1 15%, O=C(C1CCc2nc(N3CCOCC3)ncc2C1)N1CCCCCC1 (stereo not drawn) -6.44%, Cc1nn(C)cc1C(=O)Nc1cnn(C)c1C(N)=O 5.15%, O=C(NCc1ccc2c(c1)OCO2)c1ccc(CS(=O)c2ccc(Cl)cc2)o1 (stereo not drawn) -0.0116%, Cc1ccc(CN2C(=O)CS(=O)(=O)C(C)C2=O)cc1 (stereo not drawn) 0.155%, O=C(CC1C(=O)OCCN1Cc1ccccc1)Nc1cccc(F)c1 (stereo not drawn) -10.1%, CCOC(=O)c1c(S(=O)(=O)NCC(=O)Nc2ccc(C)cc2)c(C)n(C)c1C -20.2%, COc1cccc(NC(=O)N2C[C@H]3CN(C(C)C)CC[C@H]32)c1 -122%, O=C(NCCc1c[nH]c2ccccc12)c1cc2cc(Cl)ccc2o1 23%, Cc1ccc2[nH]cc(C(C(=O)O)N3CCN(c4ccc(C(F)(F)F)cn4)CC3)c2c1 (stereo not drawn) -4.78%, O=C(CSc1nccn1C1CCCCC1)Nc1ccccc1F 20.2%, O=C(NC1CCCC1)C1c2cc(Br)ccc2OCC(=O)N1C1CCCC1 (stereo not drawn) -0.00685%, O=C(NC1CC1)C1CCN(c2ncccc2-c2nc(-c3ccccc3)no2)CC1 17.4%, Cc1nn(-c2cccc(F)c2)c2c1C(C(=O)c1cc3ccccc3o1)CC(=O)N2 (stereo not drawn) 2.88%, CC(C)C(=O)Nc1nc2cc(NS(=O)(=O)c3ccccc3)ccc2s1 4.36%, O=c1[nH]c(-c2ccncc2)nc2c1CCN(Cc1cn[nH]c1-c1ccc(Cl)cc1)C2 -0.0464%, CCOC(=O)c1cc2c(ccn2-c2ccc(F)cc2)n1Cc1ncc(C)c(OC)c1C -32%, O=C(COc1ccccc1)NCCc1nc2ccccc2[nH]1 18.3%, CS(=O)(=O)c1cnc(N2CCCCC2)nc1C1CCN(C(=O)CCc2ccco2)CC1 5.15%, Cc1oc(-c2ccccc2Cl)cc1C(=O)Nc1ccc(F)cc1 -7.25%, O=C(NCC1CC1)[C@H]1C[C@@H]2CN(S(=O)(=O)c3ccccc3)C[C@H]1O2 -13.7%, O=c1oc2cccnc2n1Cc1ccccc1F 13%, CC(C)c1noc(-c2ccc(OCC(=O)Nc3ccccc3Br)cc2)n1 -2.89%, CC(=O)N1CCCCCC1C1CCN(c2ncccc2C#N)CC1 (stereo not drawn) -19%, COc1ccc(C(=O)Nc2ccc(N)cn2)cc1 12%, CC(C)OC(=O)c1cc2c(ccn2-c2ccc(F)cc2)n1Cc1ccccn1 9.79%, COc1cc2c(cc1OC)CN(C(=O)c1cc(=O)c3ccccc3o1)CC2 8.62%, CC(C)=CCc1cc(O)ccc1O 4.38%, COc1cccc(O[C@@H]2C[C@@H](NC(=O)c3ccnn3C)[C@H](N3CCCC3)[C@H]2O)c1 -13.7%, CCNC(=O)c1cccc(Nc2c(-c3ccc(Cl)cc3)nc3cnccn23)c1 -21.3%, C=CCn1c(N2CCC(C(=O)NCC(C)O)CC2)nc2ccccc21 (stereo not drawn) 9.39%, Cc1ccc(Cc2nnc(C(=O)NC(C)c3ccccc3)o2)cc1 (stereo not drawn) 4.41%, COc1ccc2[nH]c(C)c(CCNC(=O)c3cccs3)c2c1 0.591%, O=C(NCCc1ccccc1)c1cc2c(s1)CS(=O)(=O)C2 6.74%, Cc1sc(NC(=O)c2ccccn2)nc1-c1ccc2c(c1)CCN2C(=O)C(C)C -11.3%, CC1COc2ccccc2N1C(=O)c1ccc(F)cc1 (stereo not drawn) 0.747%, Cc1cc(Nc2ccc(C(=O)NCC(C)C)cc2)n2nc(-c3cccnc3)nc2n1 -7.54%, CC1=C(C(=O)Nc2ccccc2)C(c2cccs2)n2ncnc2N1 (stereo not drawn) -10.9%, COc1ccc(S(=O)(=O)N(C(=O)c2ccccc2)c2ccc3oc4c(c3c2)CCCC4)cc1 -2.79%, CN(C(=O)c1ncccn1)[C@H]1CC[C@@]2(C)C[C@H](c3ccccc3)C[C@](C)(O2)[C@@H]1O 3.44%, COc1ccc(CCNC(=O)c2ccccc2OCc2ccc(F)cc2)cc1 16.7%, CCOc1ccc(C(=O)C[n+]2cc(-c3ccccc3)n3c2CCC3)cc1 3.07%, C[C@]12C(=O)N(c3cccc(C(=O)NCCN4CCOCC4)c3)C(=O)N1CCc1c2[nH]c2ccccc12 -24.6%, Cc1cc(=O)n(CC(=O)NCc2ccccc2Cl)c(N2CCCC2)n1 -2.72%, CN1CCN(c2nc3c(s2)CN(C(=O)c2ccccc2)CC3)CC1 -15.2%, COc1cc(Cn2cnc3c([nH]c4ccc(Br)cc43)c2=O)cc(OC)c1 26%, CNC(=O)c1sc2nccnc2c1C1CCN(c2ccncn2)CC1 -8.22%, CCc1ccc(NC(=O)Cn2cnc(S(=O)(=O)N3CCOCC3)c2)cc1 24.3%, Cc1cnc(N2CC[C@@H]3[C@@H](CO[C@@H]3CNS(C)(=O)=O)C2)nc1 -4.98%, COc1ccc(NC(=O)CSc2ncccc2C(=O)N2CCC(Cc3ccccc3)CC2)cc1OC 11%, COC(=O)c1cccc(Oc2nc(OC)nc(OC)n2)c1 -1.33%, COc1cccc(C(=O)N2CCC(c3nc4ccncc4n3C)C2)c1 (stereo not drawn) 10%, COc1cccc(C(=O)NCc2ccc(-c3nc4cnccc4o3)cc2)c1 25.2%, Cn1c(CCN2CCCC2)nc2cc(NC(=O)c3cccc([N+](=O)[O-])c3)ccc21 16.8%, O=C(Cc1cccc(C(F)(F)F)c1)Nc1cccn2ncnc12 -3.85%, Cc1ocnc1C(=O)N[C@@H]1C[C@@H](Oc2ccccc2)[C@H](O)[C@H]1N1CCOCC1 9.29%, COc1ccccc1NC(=O)N1CCN(Cc2nc3ccccc3o2)CC1 -4.24%, CC(=O)N1CCc2cc(S(=O)(=O)Nc3ccccc3N3CCN(C)CC3)ccc21 -8.21%, COc1ccc(NC(=O)CSc2cn(CC(=O)N3CCCC3)c3ccccc23)cc1 7.65%, COc1cc(O)sc1C=Nc1ccc(Oc2ccccc2)cc1 9.93%, COC(=O)c1ccc(C(=O)NCC2(O)CCc3ccccc32)cc1 (stereo not drawn) -0.0822%, O=c1c2[nH]c3ccc(F)cc3c2ncn1CCN1CCCC1 6.33%, O=C(Nc1ccccc1F)C1CCCN(c2nnc3ccccn23)C1 (stereo not drawn) 4.67%, CNc1nc(C2CCCN(C)C2)nc2c1CCN(C(=O)Cc1c[nH]c3ccccc13)C2 (stereo not drawn) -1.33%, COC(=O)c1ccc(NC(=O)CSc2nnc(C(C)Oc3ccccc3)n2C)cc1 (stereo not drawn) 5.22%, COc1cccc(CC2(NC(=O)c3ccccc3)N=C3C=CC=CN3C2=O)c1OC (stereo not drawn) 16.5%

inhibition, active:
Clc1ccc2ncnc(NC3CCCCC3)c2c1 39.8%, CC1=C(C(=O)Nc2ccccc2)C(c2ccc(OCc3c(Cl)cccc3Cl)cc2)n2ncnc2N1 (stereo not drawn) 69.4%, O=C1C(O)=C(c2ccc(O)c(O)c2)C(=O)C(O)=C1c1ccccc1 57.3%, Cc1ccc(NC(=O)CCOc2ccccc2)cc1S(=O)(=O)Nc1ccccc1Cl 39.7%, Cc1cc2nc(N3CCOCC3)n(CC(=O)Nc3ccccc3F)c(=O)c2n1C 36%, COc1ccc(-c2[nH]c3ccccc3c2SCCNC(=O)c2ccc(S(=O)(=O)N3CCOCC3)cc2)cc1 56.7%, O=C(Nc1nnc(-c2cccc([N+](=O)[O-])c2)o1)C1CCN(S(=O)(=O)c2ccc3c(c2)CCC3)CC1 73.8%, Cc1cccc(CNC(=O)C2CCCN(S(=O)(=O)Cc3ccc(F)cc3)C2)c1 (stereo not drawn) 56.7%, CC(Oc1ccccc1)C(=O)Nc1ccc(-c2cn3cccnc3n2)cc1 (stereo not drawn) 41.4%, CCOc1ccc(NC(=O)Cn2cc(C(=O)c3ccc(Cl)cc3)c(=O)c3cc(OC)ccc32)cc1 57.1%, Cn1cc(-c2nc(C(=O)Nc3ccc(F)cc3)cs2)c2cccnc21 59.4%, O=C(Nc1cccc2ccccc12)N1CCN(Cc2ccc3c(c2)OCO3)CC1 41%, CCOc1ccccc1NC(=O)Cc1cccs1 43.3%, Cc1nnc(C(=O)Nc2ccc(C(=O)NCc3ccccc3C)cc2)s1 68.1%, CC(C)Cc1cc(-c2nn3c(-c4ccccc4Cl)nnc3s2)n[nH]1 42.6%, CC(=O)Nc1ccc(S(=O)(=O)NCc2ccc(C(=O)NCc3ccc(C)cc3)cc2)cc1 52.9%, CCC(=O)NC(=NCCc1c[nH]c2ccc(Cl)cc12)Nc1nc(C)cc(C)n1 43.9%
